# Source: PubChem BioAssay
# BoNT-A LC inh2: BoNT/A light chain protease inhibitors, primary screen, biochemical, flow cytometry, MLPCN library; Botulinum neurotoxin type A light chain protease (Clostridium botulinum A str. ATCC 3502); multiplex microsphere protease substrate cleavage; inhibition, % at 10 µM; hit rate 0.17% among 360,000; AID 588499, 2011; note: plate controls were buffer without enzyme for full effect and enzyme alone for no effect
# Bead autofluor: flagged as autofluorescent in microsphere protease counterscreen; compound autofluorescence counterscreen, microsphere flow cytometry; active compounds read high; fluorescence intensity (concentration not given with the values); hit rate 3.1% among 360,000; in the data active = fluorescence intensity above about 16000; inconclusive = no clear call, values can overlap the other calls
# Anthrax LF inh2: Bacillus anthracis LF protease inhibitors, primary screen, biochemical, multiplex microsphere, MLPCN library; hit rate 0.12% among 360,000; inhibition, % at 10 µM; multiplex microsphere protease cleavage assay; note: plate controls were buffer without enzyme for full effect and enzyme alone for no effect
# MazF activator: activators of E. coli MazEF toxin-antitoxin RNase, primary screen, biochemical, fluorescence, uHTS. Endoribonuclease toxin MazF (Escherichia coli (strain K12)), P0AE70. AID 504720, 2011. hit rate 0.32% among 350,000. activation, % at 20 µM. FAM/BHQ RNA-DNA oligo cleavage fluorescence, 5 h; in the data active = activation above about 50%
# Target sequence (P0AE70 whole entry, looked up): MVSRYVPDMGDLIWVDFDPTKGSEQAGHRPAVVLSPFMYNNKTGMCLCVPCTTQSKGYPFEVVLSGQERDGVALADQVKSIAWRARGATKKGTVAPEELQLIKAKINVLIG
# BoNT-F LC inh: BoNT/F light chain protease inhibitors, primary screen, biochemical, flow cytometry, MLPCN library | hit rate 0.22% among 360,000 | Botulinum neurotoxin type F light chain protease (Clostridium botulinum) | inhibition, % at 10 µM | Multiplex microsphere protease cleavage assay; in the data active = inhibition above about 35%, passing the limit was not always enough; inconclusive = no clear call, values can overlap the other calls; note: plate controls were buffer without enzyme for full effect and enzyme alone for no effect
# DUSP3 inh: VHR1 phosphatase inhibitors, primary screen, biochemical, absorbance, uHTS | Dual specificity protein phosphatase 3 (Homo sapiens), P51452 | recombinant VHR phosphatase, pNPP absorbance | inhibition, % at 13.3 µM | hit rate 0.52% among 290,000 | AID 1654, 2009; in the data active = inhibition above about 50%
# Target sequence (P51452 whole entry, looked up): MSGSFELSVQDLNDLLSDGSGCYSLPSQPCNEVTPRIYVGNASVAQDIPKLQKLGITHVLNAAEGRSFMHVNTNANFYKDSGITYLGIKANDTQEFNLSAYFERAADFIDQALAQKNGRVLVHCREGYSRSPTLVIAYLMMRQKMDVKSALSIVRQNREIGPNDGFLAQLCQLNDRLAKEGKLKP
# Numbers without * were called inactive; ? = inconclusive; . = no result shown. In the library only some 4% were active in any assay of this set; here they are far more common. Cut-off read from the data, not from the text of the source, unless noted: active = inhibition above about 30%; inconclusive = no clear call, values can overlap the other calls; inactive = below that.
SMILES,BoNT-A LC inh2,Bead autofluor,Anthrax LF inh2,MazF activator,BoNT-F LC inh,DUSP3 inh
CCNC(=O)c1cc(Br)ccc1Cl,-2.4,16959*,-1.2,5.3,-0.5,67.1
COc1cc2c(cc1OC)CN(S(=O)(=O)c1ccccc1F)CC2,1.2,4056,7.5,19.5,3.0,-15.2
Cn1ncc(Br)c1C(=O)NC1C2CC3CC(C2)CC1C3 (stereo not drawn),0.3,2545,1.9,0.1,0.4,5.0
Cc1noc(C)c1CN(C(=S)NC1CC2CCC1C2)c1ccccc1 (stereo not drawn),3.7,4701,-6.1,-3.5,42.1*,-15.2
CCOC(=O)N1CCN(C(=O)/C(=C/c2cccc3ccccc23)NC(=O)c2ccc(OC)cc2)CC1,-2.1,24028*,-1.8,12.4,-5.4,-11.5
COC(=O)c1[nH]nc(-c2ccccc2)c1-c1ccccc1,.,.,.,6.3,.,.
O=c1[nH]c(N/N=C/c2ccccc2)nc2ccccc12,-2.0,16682*,-4.5,8.6,-3.1,-11.5
COc1ccc(C=O)cc1OC(=O)C1(C)Cc2ccccc2C(=O)O1 (stereo not drawn),-0.1,4178,3.4,3.9,-9.9,12.5
O=C(O)COc1cccc2ccccc12,0.3,11450,-2.2,-1.5,-10.2,-26.7
COc1cc(OC)cc(C(=O)N2CCC(N3CCN(c4ccccc4)CC3)CC2)c1,-0.8,3389,-5.1,1.6,-14.4,9.9
Cc1ccc2sc3ccc(NC(=O)c4ccccc4Cl)cc3c(=O)c2c1,8.0,22506*,11.3,-5.5,4.0,10.2
CCCc1cc(C(=O)Nc2cc(C)on2)no1,-0.9,5070,-9.2,0.5,-15.4,-4.4
Fc1ccc(-c2nc3ccc(Br)cn3c2Cc2cccc(Cl)c2)cc1,2.4,12358,5.3,.,3.1,.
CC1CCN(S(=O)(=O)c2cccc(C(=O)NCc3ccco3)c2)CC1,-1.1,23763*,-2.9,-10.9,-3.3,-16.0
C=CCN1C(=O)C2(/C(=C(\O)c3ccc4c(c3)OCCO4)C(=O)C(=O)N2CCCOC)c2ccccc21 (stereo not drawn),0.2,23166*,-0.4,-2.5,-2.2,-4.9
CC(C)(C)N1CCC1C(N)=O (stereo not drawn),.,.,.,.,.,-10.3
CC1CCN(C(=O)CCCOc2cc(=O)n(C)c3ccccc23)CC1,?,20059*,1.7,-7.5,-0.9,-13.3
Cc1cnc(C)c(N2CCC(C(=O)NCc3cccs3)CC2)n1,0.2,3253,-0.9,7.1,-3.6,27.4
CSCCC(NC(=O)c1ccc(Br)cc1)C(=O)O (stereo not drawn),-0.5,4395,1.2,5.4,-8.8,16.7
Cc1sc(NC(=S)NC(=O)c2ccccc2)c(C#N)c1C,-0.1,4166,1.4,33.6,8.3,.
CCOC(=O)C1CCCN(C(=O)C(=O)c2cn(CC(=O)N3CCOCC3)c3ccccc23)C1 (stereo not drawn),-53.1,19022*,-7.2,-4.5,-97.8,10.1
Cc1nnc(-c2cccc(Br)c2)c2cn(-c3ccccc3Cl)nc12,1.8,26146*,-13.6,0.8,14.2,-1.0
NS(=O)(=O)c1ccc(CCNC(=O)CSc2ccc(Cl)cc2Cl)cc1,-0.5,4765,-4.1,63.0*,-6.0,22.6
N#C/C(=C\c1ccc([N+](=O)[O-])cc1)c1nc(C2CC2)cs1,21.0,2303,7.3,338.3*,-1.9,-7.2
Cc1ccc(C(=O)Nc2ccccc2N2CCN(C(=O)C(C)C)CC2)cc1C,5.9,3093,3.1,7.2,-12.7,-6.0
SMILES,BoNT-A LC inh2,Bead autofluor,Anthrax LF inh2,MazF activator,BoNT-F LC inh,DUSP3 inh
CN(C)c1nc(N)c2nccnc2n1,-0.3,2759,-0.7,5.7,-6.7,.
COC(=O)[C@H](CCSC)NC(=O)Nc1ccc(C)c(C)c1,4.2,21760*,1.5,10.2,5.2,-3.8
CC(=O)Nc1ccc(C(=O)/C=C/c2ccco2)cc1,0.7,2568,-5.5,5.0,-16.7,4.1
Cc1ccc(NC(=O)C2CCN(c3nc(C)cc(C)n3)CC2)cc1,0.0,3090,-6.0,-3.8,-4.9,23.4
CCN(CC)C(=O)COc1cc(C)c(Cl)c(C)c1,0.4,12966,2.7,0.7,-0.6,-1.0
CC(C)NC(=O)c1csc([C@@H]2O[C@H](CO)[C@H](O)[C@H](O)[C@H]2O)n1,0.4,2890,-2.1,.,3.6,.
Cc1ccc(C)c(N(C(=O)c2csnn2)C(C(=O)NC2CCCCC2)c2ccccn2)c1 (stereo not drawn),-0.7,5246,-0.8,1.6,9.5,50.4*
O=C(NC1CCC(C(=O)O)CC1)OCc1ccccc1 (stereo not drawn),0.0,3389,-6.9,4.2,-1.9,13.4
CCN(CC)C(=O)CSc1nc2c(sc(=S)n2-c2ccccc2)c(=O)n1-c1ccc(OC)cc1OC,0.5,3442,-7.4,0.2,21.2,13.9
Cc1cc(O)c(/C=N/Nc2ccc(Cl)cc2)c(=O)o1,-0.6,2524,0.8,-0.7,-8.1,18.9
CCOC(=O)C1=C(N)n2c(s/c(=C/c3ccco3)c2=O)=C(C(=O)OC)C1c1ccco1 (stereo not drawn),?,20070*,0.5,0.7,0.1,-34.1
COc1ccc(NC(=O)c2cccnc2Cl)c(S(=O)(=O)N2CCOCC2)c1,2.3,22564*,-0.2,13.8,3.6,22.8
Nc1c(-c2ccc(Cl)cc2)cnc2ncnn12,0.7,23393*,-0.6,-3.9,0.3,9.7
O=C(OCCN=C1NS(=O)(=O)c2ccccc21)C1CC(=O)N(c2ccc3ccccc3c2)C1 (stereo not drawn),?,19051*,-1.0,-7.2,4.1,-3.8
COC(=O)c1cc([N+](=O)[O-])c(-n2cncn2)c([N+](=O)[O-])c1,1.1,2583,-3.6,3.2,25.4,17.3
CCCn1c(SCC(=O)Nc2nnc(CC)s2)nc2c1c(=O)n(C)c(=O)n2C,.,.,.,.,.,4.0
FC(F)(F)c1nc2ncc(Cl)cc2[nH]1,-1.1,20866*,-0.3,-1.7,-0.1,-3.4
CCC(C)(C)NC(=O)C1CCN(c2nc(C)cc(C)n2)CC1,-1.3,16929*,-0.7,-3.4,-0.7,14.0
CCCCNC(=O)CCC(=O)N1CCN(C(c2ccccc2)c2ccccc2)CC1,0.5,4340,1.3,-11.8,-7.3,9.2
Nc1nsnc1C(=O)NCCO,-3.0,17466*,-0.6,4.3,-4.6,-0.2
C/C(=N\NC(=O)c1cc(C)oc1C)c1ccc(N2CCOCC2)cc1,-0.5,4287,-2.9,15.5,0.0,34.0
C=CCc1ccc(OC(=O)NC2CCCCC2)c(OC)c1,0.2,3830,-13.7,3.1,6.1,17.0
COC(=O)c1cc(OC)c(OC)cc1NC(=O)c1ccco1,0.6,3074,-0.4,4.9,-1.6,33.7
Cc1ccc[n+](CC(=O)c2ccc(Br)cc2)c1,1.4,4140,0.9,13.6,1.3,16.6
